Test results from PubChem BioAssay AID720518 (National Center for Advancing Translational Sciences (NCATS), 2013).
Inconclusive results are not listed. Unmarked numbers belong to inactive results. The call rests on the fitted dose curve.

test: qHTS for Inhibitors of Cell Surface uPA Generation: Wild-type Protective Antigen (WT-PrAg) Counterscreen for Cherry-picked Compounds; details: cells, WT protective antigen toxicity counterscreen; series mostly up to 115 µM; activity (protection): at the top concentration; further: 0% is about no effect

First: COCCn1c(SCC(=O)Nc2ccc(F)cc2)nc2ccccc2c1=O
Second: COc1ccccc1-c1ccc(SCC(=O)NCCc2ccccc2)nn1
The “activity (protection)” value of the first is higher: 4.62% for the first, -1.14% for the second.

Going from `CC1CCC(NC(=O)c2nn(C)c3c2CS(=O)(=O)c2ccccc2-3)CC1` (stereo not drawn) to `CC1(NC(=O)CSc2nnc(-c3c[nH]c4ccccc34)n2C2CC2)CCS(=O)(=O)C1` (stereo not drawn), the “activity (protection)” value rises from -1.64% to 1.32%.

Going from `Cc1cccc(C(=O)NCC(=O)OCC(=O)NC2CCCCCCC2)c1` to `O=C(NC(=O)c1ccccc1)Nc1cccc(S(=O)(=O)N2CCCCC2)c1`, the “activity (protection)” value falls from 0.954% to -0.591%.

Compared with `Cc1ccccc1O`, `CC(=O)NC(=S)Nc1ccc([N+](=O)[O-])cc1C` is higher in “activity (protection)” value: -0.342% for the first, 4.08% for the second.

First: CC1C2=C(CC(C)(C)CC2=O)NC2=C1C(=O)CC(C)(C)C2
Second: CC(O)[C@H]1CNC(=O)C(=O)N1CCc1cccc(F)c1 (stereo partly drawn)
The “activity (protection)” value of the first is lower: -0.457% for the first, 1.24% for the second.

First: COc1cc(C(=O)N/N=C(\Cc2ncc[nH]2)c2ccccc2)cc(OC)c1OC
Second: C=CC[n+]1c(/C=C/c2ccc(OC(C)=O)c(OC)c2)ccc2ccccc21
The “activity (protection)” value of the first is higher: 1.36% for the first, -2.58% for the second.

Going from `CCN1CCCCC(=N/O)/C(=N/O)CCCC1` to `CCCNC(=O)COc1coc(CN2CCN(c3ccccc3OC)CC2)cc1=O`, the “activity (protection)” value falls from 3.08% to -0.447%.

Going from `Cn1c(=O)c2c(ncn2CCO)n(C)c1=O` to `Cc1cc(=O)[nH]c2c(C)cc(S(=O)(=O)Nc3ccc(O)cc3)cc12`, the “activity (protection)” value falls from -0.0315% to -1.13%.

First: O=C(CSc1nncs1)NC(=O)NCc1ccco1
Second: O=C(Nc1ccc(NC(=O)c2ccco2)c(Cl)c1)c1ccccc1
The “activity (protection)” value of the first is lower: -1.16% for the first, 0.145% for the second.

Going from `CC1CCN(C2=C(NS(=O)(=O)c3ccc(Br)cc3)C(=O)c3ccccc3C2=O)CC1` to `COc1ccc(S(=O)(=O)c2c(O)c3ccc(C(=O)Nc4ccccc4)cc3[nH]c2=O)cc1`, the “activity (protection)” value rises from -2.21% to -1.78%.

Compared with `CS(=O)(=O)N1CCC(C(=O)Nc2ccccc2)CC1`, `O=C(Nc1cccc(C2=NCCN2)c1)Nc1cccc(C2=NCCN2)c1` is lower in “activity (protection)” value: 0.215% for the first, -2.19% for the second.

For `Cc1ccc(N2C(=O)CC(N3CCN/C3=C3\CC/C(=C\c4ccccc4)C3=O)C2=O)cc1` (stereo not drawn), the “activity (protection)” value was -0.58%.
